Reference: PubChem BioAssay (NCI)
The panel holds about 83,000 compounds, 20% with a hit somewhere; the sample as a whole holds those more often.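 48-hour exposure, single concentration, 96-well plates; percent growth endpoint where 0 means no net growth. Active: below 10.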 A number with no mark means an inactive call. The source made the active and inactive calls.

Test system: HL-60(TB) leukemia
Experiment: NCI-60 one-dose screen, 48 h (100 = growth as untreated, 0 = no growth, -100 = all killed)
Conditions: 10 µM unless noted

Structure (SMILES)	growth
COc1ccc(NC(=O)N/N=C/c2c[nH]c3ccccc23)cc1	1.79% (active)
CC1[C@H]2[C@H](C[C@H]3[C@@H]4CC=C5c6sc(Nc7ccccc7F)nc6CC[C@]5(C)[C@H]4CC[C@@]32C)O[C@]12CC[C@@H](C)CO2 (some centres not stated)	-41.9% (active)
COc1cc(C2CC(c3cc(OC)c(OC)c(OC)c3)=NN2C(C)=O)ccc1OCc1ccc(F)cc1 (configuration not stated)	37.3%
N#Cc1ccc(-c2nn(-c3ccc(C(=O)O)cc3)cc2CNc2ccc(Oc3ccccc3)cc2)cc1	34.4%
CN(C)c1ccnc(CNCCSC2(c3ccc(C(F)(F)F)cc3)c3ccccc3C=Cc3ccccc32)c1	-34.1% (active)
Clc1ccccc1Nc1nnc(-c2c[nH]c3ccccc23)o1	-0.476% (active)
COc1cc(/C=C/C(=O)c2ccc(NC(=O)CN3C(=O)NC(C)(c4ccccc4)C3=O)cc2)cc(OC)c1OC (configuration not stated)	-11.5% (active)
CC1=C(C(=O)c2ccccc2)C(c2cccc3ccccc23)n2c(nc3ccccc32)N1 (configuration not stated)	58.6%
CC(C)CSc1nc(NCCc2c[nH]c3ccccc23)c(C#N)c(-c2ccc(Cl)cc2)n1	47.5%
Cc1ccc(S(=O)(=O)c2nc(S(=O)(=O)c3ccc(C)cc3)c(N3CCC(O)CC3)s2)cc1	35.5%
C=C1CC[C@@H]2[C@]3(C)COC(c4cn[nH]c4-c4ccc(F)cc4)O[C@@H]3CC[C@@]2(C)[C@@H]1C/C=C1/C(=O)OCC1O (some centres not stated)	-21.7% (active)
Cc1ccc(Cl)cc1NC(=O)N/C(N)=N/c1nc2ccccc2s1	-44.9% (active)
